Measurements: PubChem BioAssay (NCATS)
Records with an inconclusive call do not appear. Unmarked numbers belong to inactive results. The source made the active and inactive calls. Calls follow the shape of the dose curve; as a rule, active = well fitted curve in the direction sought with a large enough effect; inconclusive = small, poorly fitted or top-dose-only effect, or another doubt; inactive = no such curve, though single readings can be large; an effect the other way counts as inactive or inconclusive.

molecular target: Rap guanine nucleotide exchange factor 3 (Homo sapiens) (UniProt O95398); assay: Confirmatory qHTS for antagonist of cAMP-regulated guanine nucleotide exchange factor 3 (EPAC1) (AID 1645880); details: EPAC1 Rap1B-BODIPY-GDP exchange, fluorescence; series mostly up to 115 µM; activity, negative = inhibition: at the top concentration; also: nearly all actives have a fitted effect of over 55% in size; also: potency is read from the fitted curve at half-maximal effect;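 as to activity, negative = inhibition: plate controls were DMSO only for no effect and full effect of the ATA control for full effect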
Procedure, shortened: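 Released BODIPY-GDP fluoresces less than Rap1-bound BODIPY-GDP; the signal is followed at 480/540 nm at 5-min intervals over 30 min, after 5 min at room temperature. Reactions contain 100 nM EPAC1, 250 nM RAP1B-BODIPY-GDP and 50 uM GDP; results are normalized to ATA and DMSO.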

Chain of Rap guanine nucleotide exchange factor 3 (Homo sapiens) (O95398 whole entry, looked up): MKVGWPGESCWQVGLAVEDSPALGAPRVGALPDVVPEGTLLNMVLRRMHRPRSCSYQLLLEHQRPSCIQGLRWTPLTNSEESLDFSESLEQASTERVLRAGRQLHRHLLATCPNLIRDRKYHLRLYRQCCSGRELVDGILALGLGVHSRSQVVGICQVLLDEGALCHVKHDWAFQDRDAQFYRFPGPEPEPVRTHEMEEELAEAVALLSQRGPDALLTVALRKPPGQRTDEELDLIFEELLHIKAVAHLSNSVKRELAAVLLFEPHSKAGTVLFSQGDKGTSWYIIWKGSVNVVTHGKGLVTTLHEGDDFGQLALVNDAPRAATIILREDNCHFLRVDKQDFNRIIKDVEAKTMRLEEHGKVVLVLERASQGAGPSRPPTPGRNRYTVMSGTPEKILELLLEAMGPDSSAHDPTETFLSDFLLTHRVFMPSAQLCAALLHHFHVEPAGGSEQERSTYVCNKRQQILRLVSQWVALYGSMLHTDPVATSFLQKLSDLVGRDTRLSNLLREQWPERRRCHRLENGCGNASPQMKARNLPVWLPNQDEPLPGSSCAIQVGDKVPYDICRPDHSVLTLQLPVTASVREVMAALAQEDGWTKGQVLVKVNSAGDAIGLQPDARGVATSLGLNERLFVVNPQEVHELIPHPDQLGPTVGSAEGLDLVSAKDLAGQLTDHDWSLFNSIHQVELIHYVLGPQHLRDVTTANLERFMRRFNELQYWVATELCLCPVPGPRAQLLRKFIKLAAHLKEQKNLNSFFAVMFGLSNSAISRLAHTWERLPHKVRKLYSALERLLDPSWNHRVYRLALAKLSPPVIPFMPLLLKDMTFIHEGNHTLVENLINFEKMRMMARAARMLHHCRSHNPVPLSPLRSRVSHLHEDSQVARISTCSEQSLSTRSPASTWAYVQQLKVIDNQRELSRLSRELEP

| Compound | Potency | activity, negative = inhibition [%] |
| --- | --- | --- |
| CC1(COc2ccc(CC3SC(=O)NC3=O)cc2)CCCCC1 (stereo not given) | 49.8 µM (active) | – |
| CC(C)=CCOc1ccc(/C=C/C(=O)c2ccc(OCC=C(C)C)cc2OCC(=O)O)cc1 | 49.8 µM (active) | – |
| CCOC(=O)C(C#N)=C(c1ccccc1)c1ccccc1 | – | -13.1 |

molecular target: Rap guanine nucleotide exchange factor 3 (Homo sapiens) (UniProt O95398); assay: Confirmatory qHTS for agonist of cAMP-regulated guanine nucleotide exchange factor 3 (EPAC1) (AID 1645881); details: EPAC1 Rap1B BODIPY-GDP exchange fluorescence, 100% = cAMP control response; series mostly up to 154 µM; activation: at the top concentration;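 also: EPAC1 catalysed release of BODIPY-GDP from Rap1B seen as fluorescence loss; nearly all actives have a fitted effect of over 75% in size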

| Compound | activation [%] |
| --- | --- |
| CC1(COc2ccc(CC3SC(=O)NC3=O)cc2)CCCCC1 (stereo not given) | -22.2 |
| CC(C)=CCOc1ccc(/C=C/C(=O)c2ccc(OCC=C(C)C)cc2OCC(=O)O)cc1 | -11.4 |
| COc1ccc(C(=O)c2ccccc2O)c(O)c1 | -7.19 |
| CCOC(=O)C(C#N)=C(c1ccccc1)c1ccccc1 | -8.2 |

molecular target: Rap guanine nucleotide exchange factor 4 (Homo sapiens) (UniProt Q8WZA2); assay: Confirmatory qHTS for agonist of cAMP-regulated guanine nucleotide exchange factor 4 (EPAC2) (AID 1645884); details: EPAC2 GEF activity, Rap1B-BODIPY-GDP fluorescence, percent relative to cAMP agonist control; series mostly up to 154 µM; activation: at the top concentration;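 also: nucleotide exchange releases bodipy-GDP from Rap1 and this lowers its fluorescence; % is scaled to controls: 0 for no effect and ±100 for the full control effect; nearly all actives have a fitted effect of over 65% in size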
Sequence (Q8WZA2 whole entry, looked up): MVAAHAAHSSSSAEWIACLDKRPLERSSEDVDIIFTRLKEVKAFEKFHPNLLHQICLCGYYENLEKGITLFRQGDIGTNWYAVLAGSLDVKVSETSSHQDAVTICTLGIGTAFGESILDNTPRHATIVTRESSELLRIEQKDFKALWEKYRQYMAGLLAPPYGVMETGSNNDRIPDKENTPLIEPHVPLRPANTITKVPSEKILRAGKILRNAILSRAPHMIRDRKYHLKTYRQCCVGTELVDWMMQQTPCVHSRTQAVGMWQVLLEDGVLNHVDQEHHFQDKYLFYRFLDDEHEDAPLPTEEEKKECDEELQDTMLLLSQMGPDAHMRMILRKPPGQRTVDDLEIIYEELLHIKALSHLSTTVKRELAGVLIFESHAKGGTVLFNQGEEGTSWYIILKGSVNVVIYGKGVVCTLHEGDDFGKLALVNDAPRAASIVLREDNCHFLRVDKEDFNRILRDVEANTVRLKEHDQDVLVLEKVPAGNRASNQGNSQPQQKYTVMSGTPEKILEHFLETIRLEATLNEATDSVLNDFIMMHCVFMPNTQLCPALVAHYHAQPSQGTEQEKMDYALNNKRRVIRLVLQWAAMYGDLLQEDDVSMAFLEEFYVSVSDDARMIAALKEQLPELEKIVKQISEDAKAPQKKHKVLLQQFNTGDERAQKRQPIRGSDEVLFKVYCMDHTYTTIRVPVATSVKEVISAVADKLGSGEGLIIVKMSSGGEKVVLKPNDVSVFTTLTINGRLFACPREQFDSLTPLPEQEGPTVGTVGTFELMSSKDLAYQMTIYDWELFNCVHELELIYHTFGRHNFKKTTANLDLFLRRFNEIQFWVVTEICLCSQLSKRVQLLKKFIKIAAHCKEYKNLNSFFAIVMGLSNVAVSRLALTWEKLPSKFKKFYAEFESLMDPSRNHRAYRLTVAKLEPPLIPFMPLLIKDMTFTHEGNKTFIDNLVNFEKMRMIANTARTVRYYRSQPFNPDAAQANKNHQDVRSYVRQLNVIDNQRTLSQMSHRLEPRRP

| Compound | activation [%] |
| --- | --- |
| CC1(COc2ccc(CC3SC(=O)NC3=O)cc2)CCCCC1 (stereo not given) | -34 |
| CC(C)=CCOc1ccc(/C=C/C(=O)c2ccc(OCC=C(C)C)cc2OCC(=O)O)cc1 | -12.1 |
| COc1ccc(C(=O)c2ccccc2O)c(O)c1 | 10 |
| CCOC(=O)C(C#N)=C(c1ccccc1)c1ccccc1 | -7.48 |

molecular target: Rap guanine nucleotide exchange factor 4 (Homo sapiens) (UniProt Q8WZA2); assay: Confirmatory qHTS for antagonist of cAMP-regulated guanine nucleotide exchange factor 4 (EPAC2) (AID 1645885); details: EPAC2 Rap1B-BODIPY-GDP exchange fluorescence, biochemical; series mostly up to 114 µM; activity change, negative = inhibition: at the top concentration; also: potency is read from the fitted curve at half-maximal effect; nearly all actives have a fitted effect of over 25% in size

| Compound | Potency |
| --- | --- |
| CC1(COc2ccc(CC3SC(=O)NC3=O)cc2)CCCCC1 (stereo not given) | 44.1 µM (active) |
| CC(C)=CCOc1ccc(/C=C/C(=O)c2ccc(OCC=C(C)C)cc2OCC(=O)O)cc1 | 39.3 µM (active) |
| COc1ccc(C(=O)c2ccccc2O)c(O)c1 | 44.1 µM (active) |
| CCOC(=O)C(C#N)=C(c1ccccc1)c1ccccc1 | 49.4 µM (active) |
